# Source: PubChem BioAssay (National Center for Advancing Translational Sciences (NCATS))
# The list is not random: actives were taken first. Their share in the collection is about 8.2%.
# KB-V1 MDR tox – KB-V1 MDR subline cytotoxicity; KB-V1 MDR cells viability, CellTiter-Glo, 72 h; Potency, µM (titrated, usually from 46.1 µM), usual class: cytotoxic; 400,000 tested, 3.4% active; AID 1347076; note: nearly all actives have a fitted effect of over 60% in size
#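 Luminescent ATP read-out (CellTiter-Glo, 10 min) measures survival of drug-selected KB-V1 MDR cells after 72 h, 37 degrees C compound exposure. Medium: phenol-red-free DMEM, 10% FBS. Values from fitted concentration-response curves.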
# MCF10A rerep – DNA re-replication induction in MCF 10a cells. Potency, µM (series often up to 46.1 µM), most hits filed as activators. AID 624296. 350,000 tested, 2.9% active. MCF 10A DNA re-replication, Hoechst nuclear intensity, 48 h; note: nearly all actives have a fitted effect of over 50% in size
# KB-3-1 tox – kills parental KB-3-1 adenocarcinoma cells; Potency, µM (titrated, usually from 46.1 µM), actives largely listed as cytotoxic; KB-3-1 viability, CellTiter-Glo ATP luminescence, 72 h; 400,000 tested, 1.4% active; note: nearly all actives have a fitted effect of over 60% in size
#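 Multi-concentration cytotoxicity screen in KB-3-1 cells grown in DMEM lacking phenol red with 10% FBS. After 72 h at 37 °C with compound, ATP-dependent luminescence was recorded.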
# ELG1 repair inh – ELG1-dependent DNA repair inhibition; Potency, µM (top dose mostly 46.1 µM), actives largely listed as inhibitors; HEK293T ELG1-luciferase reporter, luminescence, 16 h; DNA damage induced by 5-fluorouridine; 330,000 tested, 2.3% active; AID 504467; note: nearly all actives have a fitted effect of over 55% in size
#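 Step one: seed 2,000 cells per well. Step two: pin-transfer compound or DMSO alongside 5-fluorouridine. Step three: incubate 16 hr, 37 °C, 5% CO2. Step four: add ONE-Glo, wait 30 min, read luminescence.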
# SW480 rerep – DNA re-replication induction in SW480 cells; SW480 DNA re-replication, Hoechst DNA content imaging, 48 h; Potency, µM (highest dose often 46.1 µM), usual class: activators; 340,000 tested, 1.8% active; note: nearly all actives have a fitted effect of over 55% in size
#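 SW480 cells exposed to compounds for 48 hr at 37 C, 5% CO2, then Hoechst-stained 40 min. Nuclear DNA content imaged by fluorescence scanning (405 nm excitation, 500-530 nm emission); re-replication scored as increased high-intensity nuclei.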
# Numbers stand for hits; – = inactive; ? = inconclusive; · = no result shown; ! = a repeat was not active; [ ] = dose if it differs, or a comment. Calls come from the whole dose curve; as a rule, active = well fitted curve in the direction sought with a large enough effect; inconclusive = small, poorly fitted or top-dose-only effect, or another doubt; inactive = no such curve, though single readings can be large; an effect the other way counts as inactive or inconclusive.
SMILES,KB-V1 MDR tox,MCF10A rerep,KB-3-1 tox,ELG1 repair inh,SW480 rerep
CCC(CO)Oc1cc(NCc2ccccc2C(F)(F)F)c2ncn(C(C)C)c2c1 (centres undefined),?,?,–,23µM,–
Nc1c(C(=O)OCC2CCCO2)c2nc3ccccc3nc2n1C1CCCC1 (centres undefined),23.1µM,?,?,?,–
O=C(NCCc1ccccc1)C(=O)NCC1CCCN1S(=O)(=O)c1ccccc1 (centres undefined),12µM,23µM,?,?,18µM
COc1ccc(OC)c(C2=Nn3c(nnc3-c3ccncc3)SC2)c1,–,–,–,·,?
COc1ccccc1CN(C)CC(=O)Nc1ccc(Cl)cc1F,–,1.2µM,–,?,–
CN(C)c1cccc(CNC(=O)c2ccc3sc([C@@H]4O[C@H](CO)[C@H](O)[C@H](O)[C@H]4O)nc3c2)c1,–,·,–,·,·
Cc1ccc(-c2noc(CSc3nnc(Cc4ccccc4)n3-c3cccc(C)c3)n2)cc1,–,18µM,?,–,–
N=c1c(S(=O)(=O)c2ccccc2)cc2c(=O)n3ccccc3nc2n1C1CCCCC1,?,–,–,·,–
CCOc1ccc(C(=O)N2CCN(Cc3cc(=O)n4nc(-c5ccccc5Cl)sc4n3)CC2)cc1,–,·,–,·,·
COc1ccc(-c2cc(NC=O)c3ncc(-c4cccc(C(C)=O)c4)n3c2)cc1,–,·,–,·,·
CCCCC(=O)Nc1ccc(C(=O)N(CC)c2ccccc2C)cc1,15µM,–[9.22 µM],–,?,?
C#C[C@]1(O)CC[C@@H]2[C@H]3CCC4=CC(=O)CC[C@H]4[C@H]3C(=C)C[C@@]21CC,·,–,·,·,–
CCN(CC)CCN1C(=O)c2ccccc2NC1c1ccc(OC)c(COc2ccc(NC(C)=O)cc2)c1 (centres undefined),?,·,–,·,·
O=C(N/N=C/c1ccc(N2CCCCC2)o1)c1ccccc1[N+](=O)[O-],–,5.8µM,–,–,7.31µM
CC(=O)c1cccc(NC(=O)c2cccc(N3C(=O)c4ccccc4C3=O)c2)c1,–,–,–,–,–
O=C(O)C(c1ccccc1)C1(O)CCC1 (centres undefined),–,–,–,·,–
COc1ccccc1N1CCN(CCCCCCOc2ccc(F)cc2)CC1,3.7µM,?,?,–,?
CC1CCN(C(=O)C2CCN(C(=O)c3cc4sccc4n3Cc3ccc(F)cc3)CC2)CC1,–,?,–,16.4µM,–
CC(=O)Nc1ccc(Nc2cc(C)nc3c(-c4ccccc4)cnn23)cc1,16µM,?,?,?,–
O=C(CSc1nc(-c2ccccc2)cs1)NC(=O)NCc1ccco1,?,–,–,18µM,–
COc1ccccc1NCC(=O)N/N=C/c1c(O)ccc2ccccc12,–,?,?,?,3.3µM
C#Cc1ccc([C@@H]2C=C(C(=O)NC3CC3)O[C@H](OCC)[C@H]2CCCO)cc1,–,?,–,–,–
Cc1cccc2c(C(O)c3c[nH]c4c(C)cccc34)c[nH]c12,–,·,–,·,·
O=C(Nc1ncc(Cc2ccc(SC(F)F)cc2)s1)c1ccccc1,2.06µM,?,1.46µM,?,6.51µM
Cc1cccc(C(=O)NC2CCN(C(=O)Nc3ccc(F)cc3)CC2)c1,–,–,–,–,–
SMILES,KB-V1 MDR tox,MCF10A rerep,KB-3-1 tox,ELG1 repair inh,SW480 rerep
O=C(NCC1CCCO1)C(=O)NCC(c1ccco1)N1CCN(c2ccccc2)CC1 (centres undefined),21µM,–,–,–,?
O=C(Cc1c[nH]c2ccccc12)NCc1ccc2c(c1)OCO2,–,–,–,11.6µM,–
Cc1c(C)c2c(cc(C)c3c(-c4ccc(Br)cc4)coc32)oc1=O,–,·,–,·,·
Oc1c(Cl)cc(Cl)cc1/C=N/NC(=S)NC1CC2C=CC1C2 (centres undefined),–,7.3µM,?,15µM,18µM
COc1ccc(-c2oc3ccc(-c4cc(OC)c(OC)c(OC)c4)cc3c2-c2ccc(OC)nc2)cc1,–,?,–,–,–
COc1ccc(N(C)C2=NS(=O)(=O)c3ccccc32)cc1,–,5.8µM,?,?,2.6µM
CCOC(=O)c1[nH]c(C)c(/C(O)=C2\C(=O)C(=O)N(CCCN3CCOCC3)C2c2cccs2)c1C (centres undefined),?,9.2µM,?,–,13µM
COc1ccc(S(=O)(=O)NCC(c2ccc(N(C)C)cc2)N2CCOCC2)cc1 (centres undefined),–,·,–,·,·
CCN(CC)c1ccc(-c2nn3c(-c4n[nH]c5c4CCC5)nnc3s2)cc1,?,1.5µM,?,–,1.8µM
CCc1ccc(NC(=O)N2CCC(N3CCN(Cc4ccc(C)cc4)C(=O)C3=O)CC2)cc1,?,·,–,·,·
COc1cc(OC)cc(C(=O)N[C@H](C(=O)N2CCc3ccccc32)C(C)C)c1,?,?,–,–,?
O=C(c1ccc2nsnc2c1)N1CCN(c2ccc([N+](=O)[O-])cc2)CC1,–,–,?,16µM,?
CC(=O)c1cc(-c2ccccc2)n(CC(=O)N2CCN(C3CCCC3)CC2)c1C,–,–,–,?,–
Cc1ccc(NC(=O)c2ccc(NC(=O)N3CCSc4ncccc43)cc2)cc1Cl,–,·,?,·,·
O=C(CN1CCN(CCC(=O)Nc2ccccc2F)CC1)Nc1ccc(Cl)cc1,4.6µM,–,–,?,–
Cc1cc(C)c2c(NC(=O)c3ccccc3)c(C(=O)Nc3ccc(F)cc3)sc2n1,–,·,–,·,·
NNc1nc(-c2ccccc2Cl)nc2sc3c(c12)CCCC3,4.6µM,–,?,?,?
CC(C)(Oc1ccc(Cl)cc1)C(=O)N(Cc1ccccc1)c1ccccn1,15µM,–,–,–,?
O=c1cc(CNc2cc(C(F)(F)F)cc(C(F)(F)F)c2)nc2sccn12,26µM,?,23µM,–,–
O=C(NC1CCCCC1)N1CCCC(c2nc(-c3cccs3)no2)C1 (centres undefined),–,?,–,?,–
c1ccc(-c2nnc3sc(-c4ccncc4)nn23)cc1,–,–,–,–,–
Cc1ccc2nc(-c3ccc(Cl)c(NC(=O)COc4ccc(C(C)C)cc4)c3)oc2c1,–,·,–,·,·
CCN(CC)c1ccc(/C=N/NC(=O)c2ccc3nc[nH]c3c2)c(O)c1,–,–,?,?,21µM
Cc1nnc(SCC(=O)N(CCC#N)c2ccc3c(c2)OCCO3)s1,–,–,?,–,–
C[C@]12CC[C@@H]3c4ccc(O)cc4CC[C@H]3[C@@H]1CC[C@@H]2O,?,?,–,–,?
SMILES,KB-V1 MDR tox,MCF10A rerep,KB-3-1 tox,ELG1 repair inh,SW480 rerep
O=C1c2cccnc2-c2ncccc21,–,–,–,–,–
O=C(Nc1ccc(Oc2cccnc2)cc1)c1ccccc1F,16µM,–,?,?,–
O=C(NNC(=S)NC(=O)c1ccco1)c1ccc(NC(=O)c2ccccc2)cc1,?,–,?,15µM,?
CCCCc1nc(NCCN2CCOCC2)c(C#N)c2c1COC(C)(C)C2,–,–,–,12µM,–
COc1ccc(-c2nnn(CC(=O)N3CCN(c4ccccc4OC)CC3)n2)cc1,–,–,–,23µM,–
CCOc1nc(-c2ccccc2)ncc1Oc1ccccc1,–,–,–,·,?
